High-throughput results from PubChem BioAssay.
Only some compounds are listed: those with a hit (about 3.5% of all), similar ones and a draw of the others.
mHTT CaM bind = mHTT-calmodulin interaction abrogation. P42858. inhibition, % at 15 µM. hit rate 3.6% among 190,000. AlphaScreen His-mHTT/GST-CaM binding, luminescence;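 note: 0% = both proteins with DMSO and 100% = one protein alone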
Pf apPOL inh = Pf-apPOL DNA polymerase inhibition; inhibition, % at 10 µM; hit rate 0.25% among 210,000; AID 1794808; Recombinant Pf-apPOL, molecular beacon fluorescence, 1.5 h
Active calls of the source: *; i = inactive; nt = not tested or not shown; ! = not active in a repeat. Cut-off read from the data, not from the text of the source: active = inhibition above about 50%; inactive = the rest.

SMILES | mHTT CaM bind | Pf apPOL inh
COc1cccc(CN2CCc3nc(Nc4ccc(F)cc4F)ncc3C2)c1OC | 5 | -9
COc1ccc(C2C(=O)N(C3CCCCCC3)CC(=O)N2C2CC2)cc1 (stereo unspecified) | 7 | -15
COc1ccc(C2C3=C(CC(C)(C)CC3=O)Nc3nc(-c4ccc(O)cc4)nn32)cc1 (stereo unspecified) | 50* | 2
O=C(Nc1ccccc1Cl)c1cccc(Br)c1 | -27 | -2
O=c1ccc(-c2ccc(Cl)cc2)nn1CCNS(=O)(=O)c1ccc2c(c1)CCCC2 | 80* | -10
Cc1ccccc1NC(=O)CSc1nccn1-c1cccc(C(=O)Nc2ccccc2)c1 | 60* | -7
COc1ccc(C(CCN2CCCC(C)C2)c2c(OC)cc(OC)c3c(-c4ccccc4)cc(=O)oc23)cc1 (stereo unspecified) | 100* | -3
O=C(CSc1nc2ccccc2c(=O)n1Cc1ccc2c(c1)OCO2)Nc1ccccc1Cl | -2 | -6
COc1cc(SC)ccc1C(=O)Nc1cc(C(F)(F)F)ccc1Cl | -2 | -8
O=C(Nc1ccc(N2CCCN(C(=O)C3CC3)CC2)cc1)c1cc(-c2ccccc2)on1 | 13 | -4
COc1ccc(CNC(=O)c2ccc3[nH]c4c(c3c2)CN(C(C)=O)CC4)c(OC)c1 | 51* | -3
O=C(O)C1Nc2c(Cl)cc(Cl)cc2C2C=CCC12 (stereo unspecified) | 95* | nt
COc1cccc(C2CC(c3cc(C)ccc3C)=NN2C(=O)CN2CCOCC2)c1 (stereo unspecified) | 47 | -8
O=C(Nc1cccc(-c2nc3ncccc3o2)c1)c1cccc(Cl)c1Cl | 20 | -8
COc1ccc(C=Nc2ccc3c(c2)nc(C)n3C)cc1 | 6 | 69*
COc1cc(/C=C2\C(=O)NN(c3ccc(F)c(Cl)c3)C2=O)ccc1O | 33 | 1
CC1=CC(=O)C(C(C)C)=C/C1=N\OC(=O)c1cccc(Br)c1 | i | -4
Cc1cc2c(c(C)c1Cl)[C@H](c1ccc3c(c1)OCO3)C[C@@H](c1ccccc1)O2 | 10 | -7
NC(=S)NN=Cc1ncc(C(F)(F)F)cc1Sc1ccc(Cl)cc1 | nt | -5
Cc1ncsc1CN1CCCC(c2n[nH]c(C3CC3)n2)C1 (stereo unspecified) | -2 | -6
CCn1cnc2ccc(-c3noc(Cc4ccccc4Cl)n3)cc21 | 7 | -1
COc1ccc(N(CC(=O)Nc2ccc(Oc3ccccc3)cc2)S(C)(=O)=O)cc1OC | 52* | -8
COCCc1nc(C2CCCN(Cc3cccs3)C2)n[nH]1 (stereo unspecified) | -2 | -2
O=Cc1cc2cc3c4c(c2oc1=O)CCCN4CCC3 | -6 | nt
CCCCSc1nnc2c(n1)OC(c1cc3c(cc1[N+](=O)[O-])OCO3)Nc1ccccc1-2 (stereo unspecified) | 77* | -4
SMILES | mHTT CaM bind | Pf apPOL inh
COc1cc(O)c(CN2CCCC2)c2oc(-c3ccccc3)cc(=O)c12 | 3 | 0
CCc1ccccc1NC(=O)C1CC(=O)N(c2ccccc2)C1 (stereo unspecified) | -10 | 1
Cc1ccccc1CSC1=NCCN1C(=O)C1CC1 | -9 | -4
CC/C(O)=C(/C#N)c1nc2ccccc2[nH]1 | 7 | 29
CCCNc1cc(N2CCC(CCC(=O)Nc3cc(C)ccc3OC)CC2)ncn1 | 59* | -6
COc1ccc(-c2nnc(N3CCC(C(=O)NCc4ccccc4Cl)CC3)o2)cc1 | 3 | 0
CCCCNc1c(Cl)cnn(-c2ccccc2)c1=O | -52 | -4
COc1ccc(/C=C2/SC(=Nc3ccccc3Cl)NC2=O)cc1 | 43 | -1
CNC(=O)C12CCC3CC(CC(C3)C1)C2 | -5 | -2
Cn1ccnc1SCC(=O)Nc1ccc2nc(SCc3ccccc3F)sc2c1 | 44 | 0
CC1(C)CC(N2COc3ccc4c5c(oc4c3C2)C(=O)c2ccccc2C5=O)CC(C)(C)N1 | 96*! | 37
CC(C)N1C(=O)S/C(=C\c2ccc(N3CCCCC3)o2)C1=O | 23 | -2
Nc1ccc2oc(-c3ccccc3Cl)cc(=O)c2c1O | 15 | -2
CCc1ccc(CN2C(=O)CCC2(C)C(=O)NCCC(C)C)cc1 (stereo unspecified) | 3 | 0
COC(=O)Oc1ccc2c(=O)c(-c3ccccc3OC)coc2c1 | 50* | 2
Cc1ccc(C)c(CN2C(=O)NC3(CCN(C(=O)c4ccc(C#N)cc4)CC3)C2=O)c1 | 10 | -2
CC(=O)Nc1cc(C(=O)NCC(C)C)c2ccc(C)nc2c1 | 21 | 18
COc1ccc(NC(=O)N2CCc3cn(C)c4cccc(c34)C2)c(OC)c1 | 75* | -2
Clc1nc(NCCN2CCOCC2)nc(NCc2ccccc2)n1 | -6 | -1
O=S(=O)(NC1CCCCCC1)c1ccc2nc(-c3ccccc3)[nH]c2c1 | 8 | -13
CCN1C(=O)/C(=C2\C=Cc3ccccc3N2CC)SC1=Nc1ccccc1 | 97* | -2
O=C1CC(c2ccccc2)CC2=C1C(c1cccc(C(F)(F)F)c1)Nc1ccccc1N2 (stereo unspecified) | 61* | -16
CN1c2ccccc2C(=O)NC12CCN(C(=O)NCCc1ccccc1)CC2 | 2 | -7
COc1ccc(C)cc1NC(=O)C1CC(=O)N(CCc2c[nH]c3ccc(Cl)cc23)C1 (stereo unspecified) | 14 | -2
O=C(c1ccccc1)N1CCCC(c2ccnc(Nc3cccc(F)c3)n2)C1 (stereo unspecified) | 72* | -4
SMILES | mHTT CaM bind | Pf apPOL inh
COc1ccc(OCC(=O)Nc2cc(-c3nc4ncccc4o3)ccc2C)cc1 | 8 | -3
O=C(Cn1[nH]c(-c2ccccc2)cc1=O)Nc1ccc(Cl)cc1 | 63* | -2
CCOCC(=O)Nc1cc(F)c2[nH]c(=O)ccc2c1 | -2 | 11
O=[N+]([O-])c1ccc(N2CCN(c3ccccc3)CC2)c2ncccc12 | 15 | -8
CCC(C)NC(=O)c1csc(-c2ccncc2)n1 (stereo unspecified) | -5 | 0
O=C(O)c1[nH]c2ccc(Cl)cc2c1CC(=O)N1CCN(c2cccc(Cl)c2)CC1 | 63* | -4
CC(=O)c1ccc(NS(=O)(=O)c2ccc3[nH]c4c(c3c2)CCCCC4)cc1 | 70* | -1
COc1ccc(-c2nn(-c3ccccc3)cc2C=O)cc1OC | 9 | -29
O=C(Nc1ccc(/C=C/C(=O)c2ccco2)cc1)c1ccccc1 | 14 | -3
CCCCNC(=O)c1cc(C)n2nc(-c3ccccc3)cc2n1 | -20 | -4
O=C(Nc1ccc([N+](=O)[O-])cc1Br)c1ccco1 | 5 | 2
O=C(Cc1csc(NC(=O)c2cccs2)n1)NO | 15 | 72*
COc1ccc(-c2nnc(C)c(NC3CCCC3)n2)cc1 | 52* | -12
COc1cc([N+](=O)[O-])cc(C=Nc2ncccc2O)c1O | 72* | 3
CCCNC(=O)c1ccc2ncc3c(=O)n(-c4ccc(F)cc4)[nH]c3c2c1 | 12 | 0
O=C(Cc1cccc(F)c1)N1CCCC(c2ccnc(-c3cccc(F)c3)n2)C1 (stereo unspecified) | 7 | -2
